POLH inh: DNA polymerase eta (human) inhibition; Q9Y253; recombinant Pol eta, fluorescent DNA replication assay; Potency, µM (top dose mostly 114 µM), actives largely listed as inhibitors; actives 1.2% (n = 390,000); AID 588591
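Pol eta at 10 nM preincubated with compounds 15 min at room temperature; reaction started with fluorescent substrate (50 nM final) and read kinetically at 0 and 10 min.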
WRN helicase inh: WRN helicase (human) inhibition; Q14191; WRN helicase unwinding, fluorescent forked duplex, kinetic; Potency, µM (doses to about 114 µM), hits mostly inhibitors; actives 0.46% (n = 360,000); AID 651768; also: nearly all actives have a fitted effect of over 55% in size
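Screening of the MLSMR collection measured strand separation of a quenched forked DNA duplex (100 nM) by 20 nM WRN with 2 mM ATP, all final. Compounds were preincubated with enzyme 15 min at room temperature.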
POLK inh: DNA polymerase kappa (human) inhibition; Potency, µM (highest dose often 107 µM), actives largely listed as inhibitors; actives 0.53% (n = 400,000); purified Pol kappa, fluorescent DNA synthesis assay, 10 min
Target sequence (Q9UBT6 whole entry, looked up): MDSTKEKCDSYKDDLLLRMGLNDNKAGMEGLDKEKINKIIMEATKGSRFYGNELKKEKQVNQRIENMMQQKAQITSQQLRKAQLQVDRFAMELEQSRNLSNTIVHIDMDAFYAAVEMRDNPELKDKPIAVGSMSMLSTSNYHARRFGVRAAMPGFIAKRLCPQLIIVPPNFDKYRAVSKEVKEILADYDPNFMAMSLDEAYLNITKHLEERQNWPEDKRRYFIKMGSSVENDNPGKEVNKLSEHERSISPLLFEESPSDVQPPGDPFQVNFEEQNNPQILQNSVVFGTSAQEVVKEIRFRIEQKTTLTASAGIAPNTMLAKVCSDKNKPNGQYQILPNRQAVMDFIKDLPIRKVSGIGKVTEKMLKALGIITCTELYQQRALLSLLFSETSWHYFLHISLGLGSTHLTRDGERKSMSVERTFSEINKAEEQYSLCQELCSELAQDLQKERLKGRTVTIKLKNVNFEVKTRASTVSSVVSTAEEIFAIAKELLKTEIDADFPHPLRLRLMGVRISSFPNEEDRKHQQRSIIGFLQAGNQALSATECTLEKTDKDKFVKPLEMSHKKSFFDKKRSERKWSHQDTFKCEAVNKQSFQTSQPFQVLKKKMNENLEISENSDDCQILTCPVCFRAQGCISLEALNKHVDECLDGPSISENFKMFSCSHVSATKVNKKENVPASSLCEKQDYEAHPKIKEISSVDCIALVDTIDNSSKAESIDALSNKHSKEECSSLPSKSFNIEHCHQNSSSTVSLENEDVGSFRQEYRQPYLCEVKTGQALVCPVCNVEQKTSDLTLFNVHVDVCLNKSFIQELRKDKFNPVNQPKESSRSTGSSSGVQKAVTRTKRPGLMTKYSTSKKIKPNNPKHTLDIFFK
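Inhibition of 10 nM Pol kappa is measured by a fluorescent read-out at 0 and 10 min following addition of 50 nM substrate (final), with a 15-min room-temperature compound preincubation.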
Pol iota inh: blocks human DNA polymerase iota activity; Pol iota fluorescent replication assay, 10 min; actives 1% (n = 390,000); Q9UNA4; Potency, µM (highest dose often 115 µM), most hits filed as inhibitors
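Pol iota at 10 nM preincubated 15 min with compounds at room temperature; reaction started with fluorescent substrate, 50 nM final. Fluorescence read kinetically at 0 and 10 min; buffer-only wells as negative control.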
POLB inh: DNA polymerase beta (human) inhibition. P06746. Pol beta primer extension/strand displacement, fluorescence kinetic. Potency, µM (top dose mostly 114 µM), usual class: inhibitors. actives 1.3% (n = 340,000)
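Curves were derived by four-parameter Hill fits of normalized qHTS data. The kinetic fluorescent primer-extension read was taken at 0 and 10 min after 50 nM substrate, following a 15 min room-temperature preincubation of 10 nM enzyme with compounds.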
L3MBTL1 block: L3MBTL1 (human) inhibition | Q9Y468 | AlphaScreen L3MBTL1–H3K9me1 peptide binding | Potency, µM (series often up to 57.1 µM), actives largely listed as inhibitors | actives 0.66% (n = 230,000) | AID 485360; also: nearly all actives have a fitted effect of over 60% in size
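L3MBTL1 (50 nM) pre-complexed 30 min with biotinylated H3(1-15)K9me1 peptide (75 nM), then compounds added for 30 min at room temperature; AlphaScreen streptavidin donor/nickel chelate acceptor beads (10 ug/mL final) read after 30 min dark incubation.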
Hits are given with their value; 0 = inactive; ? = inconclusive; - = no result shown; [ ] = remark or other dose. Sampled rows, rich in hits. Any-hit rate of the full collection: about 2.5%. Calls follow the shape of the dose curve; as a rule, active = well fitted curve in the direction sought with a large enough effect; inconclusive = small, poorly fitted or top-dose-only effect, or another doubt; inactive = no such curve, though single readings can be large; an effect the other way counts as inactive or inconclusive.

SMILES	POLH inh	WRN helicase inh	POLK inh	Pol iota inh	POLB inh	L3MBTL1 block
O=C(Cc1ccc(S(=O)(=O)N2CCCC2)s1)N1CCOCC1	?	0	0	?	44.7µM	0
N#C/C(=C/c1ccco1)C(N)=S	0	0	0	?	20µM	?
CC(=O)N1CCN(C(=O)c2cc3c(s2)CCCC3)CC1	0	0	0	0	-	-
Cc1cccc(NC(=O)CN(C)S(=O)(=O)c2ccc3c(c2)CCC(=O)N3)c1C	0	-	0	0	0	-
COc1ccc(NC(=O)c2cc3c(s2)-c2c(C)cccc2OC3)cc1Cl	?	-	0	0	11µM	-
COc1ccccc1-n1c(C)cc(/C=C2/C(=N)N3C(=NC2=O)SN=C3S(C)(=O)=O)c1C	79µM	0	0	0	0	-
O=C(Nc1ccccc1)Nc1cc(OCC(F)(F)F)cc(OCC(F)(F)F)c1	0	0	0	0	0	0
CN(Cc1ccco1)c1cc(-c2ccoc2)ncn1	-	-	25.1µM	-	-	-
C[C@H](O)[C@@H]1C(=O)N2CCc3c([nH]c4ccccc34)[C@@H]2C[C@@H]1N(C)C(=O)c1cc(Cl)cc(Cl)c1	-	0	-	-	-	-
CC(=O)Nc1ccc(NC2=C/C(=N/S(=O)(=O)c3cccs3)c3ccccc3C2=O)cc1	?	0	0	14.1µM	?	?
O=C(Nc1ccc(-n2nncc2-c2ccco2)cc1)c1cc2ccccc2oc1=O	89µM	50µM	5.6µM	11µM	28µM	0
CCCCNC(=O)c1nc(-c2cccc(C(F)(F)F)c2)oc1-c1ccc(OC(F)(F)F)cc1	-	0	-	-	-	-
CCCCn1c(N)c(N(CC(C)C)C(=O)c2ccc(-c3ccc(Cl)cc3)o2)c(=O)[nH]c1=O	0	0	0	0	-	0
O=C1Nc2ccccc2C(=O)C1(Cl)Cc1ccccc1 (stereo not drawn)	0	45µM	0	?	0	0
CC(C)(C)NC(=O)c1ccc(NC(=O)C2COc3ccccc3O2)cc1 (stereo not drawn)	0	0	0	0	0	-
CN(CC(=O)O)S(=O)(=O)c1cccs1	0	0	0	89.1µM	0	0
CCC1CN(C(=O)N2CCC(C(=O)NCc3cccs3)CC2)c2cc(C)ccc2O1 (stereo not drawn)	0	-	0	0	0	-
NC(=S)NNc1cccc2cccnc12	0	?	0	11µM	0	?
CCCn1c(SCC(=O)N2CCc3ccccc3C2)nc(O)cc1=O	0	0	?	10µM	-	0
CCc1oc2ccccc2c1C(=O)c1cc(Br)c(O)c(Br)c1	0	0	0	0	50µM	0
COc1cccc(C(=O)Nc2cccc(C(=O)N3CCOCC3)c2)c1	0	0	0	89µM	0	0
CC(C)(C)NC(=O)Cc1ccc(S(=O)(=O)N2CCCC2)s1	14.1µM	0[11.6 µM]	0	0	35.5µM	-
O=C(Cc1ccccc1)c1ccc(O)cc1O	0	0	0	0	-	-
Cc1ccc(OCC(=O)Nc2ccc(C(=O)OCc3cc(=O)n4c(C)csc4n3)cc2)cc1	0	-	0	0	0	-
Oc1c(CN2CCCCC2)cc(COCc2ccccc2)c2cccnc12	0	0	0	0	0	13µM
SMILES	POLH inh	WRN helicase inh	POLK inh	Pol iota inh	POLB inh	L3MBTL1 block
FC(F)(F)c1cnc(C(c2ccccc2)c2ncn[nH]2)c(Cl)c1 (stereo not drawn)	0	0	0	0	0	0
CCOc1ccccc1-n1nnnc1SCC(=O)NC(=O)Cc1ccccc1	0	0	0	0	-	0
COc1ccc(CNC(=O)C2CCN(S(=O)(=O)N3CCC4(CC3)OCCO4)CC2)c(OC)c1	0	0	0	?	0	0
CCc1cc(CC)c(/C=N/NC(N)=O)c(CC)c1/C=N/NC(N)=O	0	0	0	0	0	-
Cc1ccc(C)n1-c1ccc(C(=O)NN)cc1	0	0	?	16µM	0	0
O=C(NCc1cccc2ccccc12)Nc1ccccc1	0	0	0	0	0	0
O=C(NCc1ccccc1)OCCN1CCN(Cc2ccccc2)CCC1=O	0	0	0	?	0	0
O=C(Cc1nnc(NC(=O)c2ccccc2)s1)N/N=C/c1ccc(O)cc1	0	0	0	?	25µM	0
COCCNC(=O)C1(C)CCN(Cc2ccccc2C#N)C1 (stereo not drawn)	-	0	-	-	-	-
COC(=O)CCCC1=CC2=CC(=O)C(C)(OC(=O)c3cccs3)C(=O)C2=CN1Cc1ccccc1 (stereo not drawn)	0	0	0	?	?	-
COc1ccc(N2C(=O)C(CC(N)=O)N(NC(=O)CCc3ccccc3)C2=O)cc1 (stereo not drawn)	0	0	0	0	22µM	0
CCOC(=O)N1CCN(C(=O)CSCc2nc(-c3ccccc3F)oc2C)CC1	0	0	0	89.1µM	0	0
COc1cccc2c1C(=O)c1c(O)c3c(c(O)c1C2=O)C[C@@](O)(C(=O)CO)C[C@@H]3O[C@H]1C[C@H](N)[C@@H](O)[C@H](C)O1	?	56µM	?	40µM	-	-
O=C(CN1CCCCCC1)N/N=C/c1cccc(Cl)c1	0	0	0	0	0	0
O=C(O)c1cc(N(Cc2ccccc2O)Cc2cc(O)ccc2O)ccc1O	-	-	11µM	-	-	-
COc1ccc(CN2C(=O)N(c3ccc(OC)cc3)C(=O)C2CC(=O)Nc2ccccc2)cc1 (stereo not drawn)	0	0	0	0	0	-
CCOc1cc(C2CC(=O)NC(SCC)=C2C#N)ccc1O (stereo not drawn)	0	0	0	0	0	-
O=C(/C=C/c1cnc2ccccc2n1)NC12CC3CC(CC(C3)C1)C2	0	0	0	0	56.2µM	0
CC(NC(=O)c1ccco1)c1nc(-c2ccccc2Cl)no1 (stereo not drawn)	0	0	0	0	0	-
O=C(OCc1cc(=O)n2nc(-c3cccs3)sc2n1)c1ccc(Cl)cc1	?	-	0	?	32µM	-
COCCCNC(=O)c1cc(C(=O)c2c(-c3c(Cl)cccc3Cl)noc2C)c[nH]1	0	0	0	0	0	0
Cc1nnc2ccc(-c3ccc(NC(=O)c4ccco4)cc3)nn12	?	0	0	0	18µM	-
CC(C)n1c(=O)[nH][nH]c1=S	0	56µM	0	0	0	0
C[n+]1c(-c2ccccc2)cc2c(=Cc3ccc([N+](=O)[O-])cc3)c3ccccc3n21	0	?	0	50µM	-	-
CC(C)c1ccc(NC(=O)CCN2C(=O)[C@@H]3Cc4ccccc4CN3C2=O)cc1	0	0	0	0	0	-
COc1cc(/C=N/NC(=O)c2cccc([N+](=O)[O-])c2)ccc1OCc1ccc(C)cc1	?	0	0	0	0	0
CCOC(=O)N1CCC(N2Cc3cccc(C(=O)NCc4ccc(OC)cc4)c3C2=O)CC1	-	-	-	-	15.8µM	?
CC1=C(C#N)C(=O)NC(=O)/C1=C/c1ccc(-c2ccc(S(N)(=O)=O)cc2)o1	14.1µM	?	?	?	?	?
